Source: PubChem BioAssay (several laboratories)
The list is not random: actives were taken first. Their share in the collection is about 7%.
rCAG RNA binder: binds r(CAG) RNA repeats; r(CAG) RNA repeat, TO-PRO-1 dye displacement fluorescence; inhibition, % at 3 µM; actives 1.3% (n = 370,000); AID 651821;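 active = inhibition above the plate cutoff, the mean of all test compounds on that plate plus 3 SD, cut at about 35% in these data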;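 also: higher means more dye released from RNA so lower well fluorescence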
proKLK7 act: proKLK7 (human) activation, primary screen | AID 652039 | activation, % at 7 µM | purified proKLK7, EDANS-DABCYL substrate fluorescence; 100% is mature enzyme control, 0% vehicle | P49862 | actives 0.9% (n = 370,000);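 active = activation above the mean of all tested compounds plus 3 SD, computed per campaign excluding outliers beyond control limits, cut at about 13% in these data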
Target sequence (P49862 whole entry, looked up): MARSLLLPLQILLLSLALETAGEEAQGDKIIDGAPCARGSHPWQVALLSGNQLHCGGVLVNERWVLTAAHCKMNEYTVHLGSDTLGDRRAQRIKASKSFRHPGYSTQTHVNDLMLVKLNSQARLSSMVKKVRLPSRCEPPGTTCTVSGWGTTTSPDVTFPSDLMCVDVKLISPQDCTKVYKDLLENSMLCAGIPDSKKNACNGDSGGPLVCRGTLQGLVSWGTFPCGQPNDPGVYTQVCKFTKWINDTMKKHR
ADAM17 inh: ADAM17 inhibition, QFRET primary screen; actives 0.83% (n = 370,000); inhibition, % at 6.95 µM; recombinant ADAM17, EDANS/DABCYL FRET peptide cleavage; P78536;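 active = inhibition above the mean of compounds lying between control limits plus 3 SD, set per campaign, cut at about 8.5% in these data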
ADAM10 inh: inhibitors of human ADAM10; inhibition, % at 7 µM; actives 0.62% (n = 370,000); O14672; recombinant ADAM10, EDANS/DABCYL FRET peptide cleavage, 3 h; AID 720582;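 active = inhibition above a per-campaign cutoff equal to the mean of compounds falling between control-based bounds plus 3 SD, cut at about 20% in these data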
AHR activator: activates the human aryl hydrocarbon receptor | AHR-responsive luciferase reporter cells, luminescence | actives 2.5% (n = 320,000) | activation, % at 5 µM | P35869; in the data active = activation above about 47%
GRIN3A LBD mod: NR3A (human) ligand-binding domain modulation. Tm shift relative to glycine control, % at 25 µM. actives 2.5% (n = 340,000). NR3A LBD differential scanning fluorimetry, Tm shift; 0% = protein alone, 100% = glycine-bound protein;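 active = melting temperature shift of at least 10% of the positive control shift, at one fixed dose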
AHR act cf: human AHR activation, confirmation; shares compounds with AHR activator; human cells, AHR-responsive luciferase reporter, luminescence; activation, % at 9 µM; actives 87% (n = 2,300); in the data active = activation above about 49%;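 also: HepG2 hepatoma cells carrying a DRE-driven firefly luciferase reporter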
PXR act counter: PXR activation, counter-screen for AHR activators | actives 88% (n = 2,300) | cell-based PXR reporter, luciferase luminescence | activation, % at 11.6 µM | shares compounds with AHR activator | AID 434939; in the data active = activation above about 11%;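 also: human hepatoma DPX-2 cells expressing full-length human PXR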
Numbers stand for hits.

Screening S=C(Nc1ccc(Oc2ccccc2)cc1)NC1CCCC1 returned rCAG RNA binder inactive, proKLK7 act inactive, ADAM17 inh inactive, ADAM10 inh inactive, AHR activator inactive and GRIN3A LBD mod inactive.
`COc1ccc(NC(=O)N(C)C[C@H]2OCc3cn(nn3)CCCC(=O)N([C@H](C)CO)C[C@@H]2C)cc1` gave rCAG RNA binder inactive, proKLK7 act inactive, ADAM17 inh inactive and ADAM10 inh inactive.
For O=C(Nc1cccc2nsnc12)c1ccc2c(c1)OCO2 the results were rCAG RNA binder inactive, proKLK7 act inactive, ADAM17 inh inactive, ADAM10 inh inactive, AHR activator 118.3, GRIN3A LBD mod inactive, AHR act cf 127.0 and PXR act counter 29.9.
For CCOc1ccccc1C(=O)Nc1cccc2ccccc12 the results were rCAG RNA binder inactive, proKLK7 act inactive, ADAM17 inh inactive, ADAM10 inh inactive, AHR activator 88.0, GRIN3A LBD mod inactive, AHR act cf 62.9 and PXR act counter 34.1.
COc1ccc(C(=O)C2(C(=O)NCc3ccccc3)CC(c3ccccn3)=NO2)cc1 (stereo not given) was read as rCAG RNA binder inactive, proKLK7 act inactive, ADAM17 inh inactive and ADAM10 inh inactive.
`O=C(O)c1cc2c(s1)-c1ccccc1CC2` gave rCAG RNA binder inactive, proKLK7 act inactive, ADAM17 inh inactive, ADAM10 inh inactive, AHR activator inactive and GRIN3A LBD mod inactive.
For COC(=O)C/C=C/[C@@H](C)[C@H](NC(=O)OCC(Cl)(Cl)Cl)c1ccc(-c2ccccc2)cc1 the results were rCAG RNA binder inactive, proKLK7 act inactive, ADAM17 inh inactive and ADAM10 inh inactive.
Screening COc1ccc(C)cc1NC(=O)Nc1cccc(C)c1 returned rCAG RNA binder inactive, proKLK7 act inactive, ADAM17 inh inactive, ADAM10 inh inactive, AHR activator inactive and GRIN3A LBD mod inactive.
`Cc1nc(NC(=O)C2CC2)sc1C(=O)Nc1ccc(Br)cc1` gave rCAG RNA binder inactive, proKLK7 act inactive, ADAM17 inh inactive, ADAM10 inh inactive, AHR activator 102.7, GRIN3A LBD mod inactive, AHR act cf 103.9 and PXR act counter 32.5.
`COc1ccc2c(c1OC)C(=O)N(c1nccs1)C2` gave rCAG RNA binder inactive, proKLK7 act inactive, ADAM17 inh inactive, ADAM10 inh inactive, AHR activator 81.6, GRIN3A LBD mod inactive, AHR act cf 148.5 and PXR act counter 17.0.
`COc1ccc(C2=NOC(Cn3nc(C(=O)NCc4cccc(Br)c4)cc3-c3ccccc3)C2)cc1` (stereo not given) gave rCAG RNA binder inactive, proKLK7 act inactive, ADAM17 inh inactive, ADAM10 inh inactive, AHR activator inactive and GRIN3A LBD mod inactive.
Screening N#Cc1ccc(C23OCCN2CCn2nc4ccccc4c23)cc1 (stereo not given) returned rCAG RNA binder inactive, proKLK7 act inactive, ADAM17 inh inactive, ADAM10 inh inactive, AHR activator 103, GRIN3A LBD mod inactive, AHR act cf 109 and PXR act counter 95.
Screening CN1CCN(Cn2cc(/C=C/C(=O)c3ccccc3)c3ccccc32)CC1 returned AHR activator 86, GRIN3A LBD mod 26, AHR act cf 110 and PXR act counter 47.
CCCc1nc2nc(C)c(NS(=O)(=O)c3ccc(F)cc3)c(=O)n2[nH]1 was read as rCAG RNA binder inactive, proKLK7 act inactive, ADAM17 inh inactive, ADAM10 inh inactive, AHR activator inactive and GRIN3A LBD mod inactive.
Screening O=C(Nc1ccccc1)Nc1cccc2ccccc12 returned rCAG RNA binder inactive, proKLK7 act inactive, ADAM17 inh inactive, ADAM10 inh inactive, AHR activator inactive and GRIN3A LBD mod inactive.
Cc1ccc(-c2cc(-c3nnc(SCC(=O)Nc4ccc(OCc5ccccc5)cc4)n3N)[nH]n2)cc1 was read as rCAG RNA binder inactive, proKLK7 act inactive, ADAM17 inh inactive and ADAM10 inh inactive.
`COc1ccc(C(=O)Nc2ccccc2C(=O)N/N=C/c2ccco2)cc1` gave rCAG RNA binder inactive, proKLK7 act inactive, ADAM17 inh inactive, ADAM10 inh inactive, AHR activator 137, GRIN3A LBD mod inactive, AHR act cf 100 and PXR act counter 29.
For OCCNc1nc(Nc2ccccc2OC(F)(F)F)nc(N2CCCC2)n1 the results were rCAG RNA binder inactive, proKLK7 act inactive, ADAM17 inh inactive, ADAM10 inh inactive, AHR activator inactive and GRIN3A LBD mod inactive.
Screening COc1ccc(F)cc1C1=CC(=O)C[C@H](c2ccc3c(c2)OCO3)C1 returned rCAG RNA binder inactive, proKLK7 act inactive, ADAM17 inh inactive, ADAM10 inh inactive, AHR activator 86.1, GRIN3A LBD mod inactive, AHR act cf 72.8 and PXR act counter 111.7.
Screening COc1cccc(NC(=O)Nc2ccc3c(c2)nc(C)n3C)c1 returned rCAG RNA binder inactive, proKLK7 act inactive, ADAM17 inh inactive, ADAM10 inh inactive, AHR activator inactive and GRIN3A LBD mod inactive.
Screening CC(=O)Nc1c(C(=O)c2ccc(F)cc2)oc2ccccc12 returned rCAG RNA binder inactive, proKLK7 act inactive, ADAM17 inh inactive, ADAM10 inh inactive, AHR activator 154.7, GRIN3A LBD mod inactive, AHR act cf 125.7 and PXR act counter 39.3.
COc1ccc(-c2nc3ccccc3c(=O)n2CCCn2ccnc2)cc1 was read as rCAG RNA binder inactive, proKLK7 act inactive, ADAM17 inh inactive, ADAM10 inh inactive, AHR activator inactive and GRIN3A LBD mod inactive.
Cc1c(C)c(C)c2[nH]c(-c3ccc4c(c3)OCO4)nc2c1C was read as AHR activator 102, GRIN3A LBD mod inactive, AHR act cf 102 and PXR act counter 50.
Screening O=[N+]([O-])c1cnc(Nc2ccc(Cl)cn2)c([N+](=O)[O-])c1 returned rCAG RNA binder inactive, proKLK7 act inactive, ADAM17 inh inactive, ADAM10 inh inactive, AHR activator 139, GRIN3A LBD mod inactive and AHR act cf 80.
O=C(Nc1cccc(N2CCCC2)c1)c1cccs1 was read as rCAG RNA binder inactive, proKLK7 act inactive, ADAM17 inh inactive, ADAM10 inh inactive, AHR activator 88, GRIN3A LBD mod inactive, AHR act cf 92 and PXR act counter 37.
Screening COc1ccc(C(=O)NCCN2CCOCC2)cc1S(=O)(=O)Nc1ccc(C)cc1 returned rCAG RNA binder inactive, proKLK7 act inactive, ADAM17 inh inactive, ADAM10 inh inactive, AHR activator inactive and GRIN3A LBD mod inactive.
Screening C[C@@H]1C=CCCO[C@]12C(=O)N(CC1CC1)c1ccccc12 returned rCAG RNA binder inactive, proKLK7 act inactive, ADAM17 inh inactive and ADAM10 inh inactive.
O=C(NC(=S)NCCc1ccccc1)c1cccc(Cl)c1 was read as rCAG RNA binder inactive, proKLK7 act inactive, ADAM17 inh inactive, ADAM10 inh inactive, AHR activator 124.3, GRIN3A LBD mod inactive, AHR act cf 138.8 and PXR act counter 18.8.
